Screening results (PubChem BioAssay)
D2 ag-1 = D2 dopamine receptor (human) agonism | P14416 | 0.53% of 340,000 active | HEK293 T-REx D2 cells, calcium flux agonist mode | activation, % at 2 µM;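 active = activation over 3 SD above normal in the single-dose calcium agonist read, cut at about 30% in these data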; also: 0% is about no effect
Target sequence (P14416 whole entry, looked up): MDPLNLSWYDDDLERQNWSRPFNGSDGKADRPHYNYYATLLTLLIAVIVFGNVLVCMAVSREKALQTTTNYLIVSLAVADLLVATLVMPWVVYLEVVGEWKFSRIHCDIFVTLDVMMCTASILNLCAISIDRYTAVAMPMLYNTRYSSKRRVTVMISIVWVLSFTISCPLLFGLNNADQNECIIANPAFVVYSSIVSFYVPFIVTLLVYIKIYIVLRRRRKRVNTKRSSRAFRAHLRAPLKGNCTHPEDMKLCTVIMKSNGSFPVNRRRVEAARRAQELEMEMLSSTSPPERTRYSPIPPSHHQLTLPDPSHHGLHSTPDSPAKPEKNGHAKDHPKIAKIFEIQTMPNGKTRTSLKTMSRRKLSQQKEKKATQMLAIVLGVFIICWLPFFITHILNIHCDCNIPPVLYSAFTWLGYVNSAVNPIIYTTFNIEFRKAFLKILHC
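In this primary screen, compounds producing a positive calcium signal within 180 s of addition to tetracycline-induced, force-coupled HEK293 Trex D2 cells are flagged; cells are dye-loaded with a no-wash calcium kit beforehand.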
D2 ag-2 = agonists of human D2 dopamine receptor (beta-arrestin); DiscoveRx PathHunter D2 beta-arrestin, luminescence, 90 min; 100% = 57 uM dopamine signal; P14416; 0.084% of 360,000 active; activation, % (concentration not given with the values); in the data active = activation above about 40%; inconclusive = between about 15% and that limit
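Agonist mode: compounds alone added to overnight-plated D2 PathHunter cells for 90 min at 37 C, with 57 uM final dopamine (EC100) defining full response. Beta-arrestin recruitment detected by chemiluminescent reagent, read after 1 h at ambient temperature.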
D2 PAM-1 = D2 dopamine receptor (human) potentiation | P14416 | HEK293 T-REx D2, calcium flux, EC20 dopamine potentiation | potentiation, % at 10 µM | 0.34% of 340,000 active;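 active = potentiation over 3 SD above the plate norm, cut at about 30% in these data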; also: 0% is about no effect
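Tetracycline-induced Hek293 Trex D2 cells, force-coupled to calcium, loaded with no-wash calcium dye. Compound added with 180 s kinetic read for agonism, then EC20 dopamine and a further 180 s read for potentiation.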
D2 antag = D2 dopamine receptor (human) antagonism; HEK293 TREx D2 cells, calcium flux, dopamine EC80; 2% of 340,000 active; P14416; inhibition, % at 10 µM; AID 485344; in the data active = inhibition above about 30%; inactive = below that, where a call was filed; also: 0% is about no effect
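Tetracycline-induced HEK293 T-REx cells expressing D2 force-coupled to calcium signalling were dye-loaded, exposed to compound for 180 s, then challenged with an EC80 of dopamine; calcium flux was followed kinetically for a further 180 s.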
D2 PAM-2 = potentiates the human D2 dopamine receptor allosterically; DiscoveRx D2 beta-arrestin cells, luminescence, 90 min; 100% = 57 uM dopamine signal; 0.23% of 360,000 active; P14416; potentiation, % (no concentration beside the values); in the data active = potentiation above about 50%; inconclusive = mostly about 30% to 49%
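PathHunter D2 cells, attached overnight at 37 deg C, received compound in DMSO plus dopamine at EC20 (50 nM final) for 90 min at 37 deg C. Beta-arrestin recruitment was read as luminescence after 1 h with detection reagent at ambient temperature.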
Starred values were filed as active, the others as inactive; u = inconclusive; x = no result shown. An excerpt weighted towards active compounds, which were near 2.4% of everything screened.

SMILES	D2 ag-1	D2 ag-2	D2 PAM-1	D2 antag	D2 PAM-2
O=c1c2ccccc2nc(-c2ccco2)n1-c1nccs1	1.0	-3.3	0.0	30.2*	-5.0
CC1CN=C(NCc2ccncc2)S1 (stereo not drawn)	-0.1	-3.2	-3.9	2.2	24.2
COCCOC(=O)c1c(N)n(Cc2ccccc2)c2nc3ccccc3nc12	-1.8	-1.8	-0.1	36.2*	12.7
Cc1[nH]c2ccccc2c1CN1CCCCC1	x	-2.0	x	x	-20.7
C[C@H]1OC[C@@H](C[N+](C)(C)C)O1	40.4*	-6.5	-6.3	13.4	0.6
Nc1ccc(N2CCN(Cc3ccccc3Cl)CC2)c(Cl)c1	2.6	-2.8	-27.1	28.2	-10.7
CCCCn1c(N)c(C(=O)OCCOC)c2nc3ccccc3nc21	x	-2.5	x	x	3.5
CSCCC(c1nnnn1-c1ccc2c(c1)OCCO2)N1CCC(n2c(=O)[nH]c3ccccc32)CC1 (stereo not drawn)	x	3.7	x	x	65.0*
CCc1ccc(OCC(=O)N2CCN(CCc3ccccn3)CC2)cc1	1.2	x	-22.6	x	x
COc1cccc(/C=C/c2nc3ccccc3c(=O)n2-c2ccc(Cl)cc2)c1OC	0.9	x	16.7	x	x
CCOc1ccc(NC(=O)c2cccn(Cc3cccc(Cl)c3)c2=O)cc1	0.9	x	1.8	x	x
CSc1ccc(C(=O)C2CCCN(C)C2)cc1 (stereo not drawn)	-0.3	0.6	-10.6	1.3	-12.2
Fc1ccc(CNCCc2c[nH]c3ccccc23)cc1	1.5	3.9	-15.4	-17.0	-22.5
Cc1ccc(NC(=O)Cn2cc(C(=O)c3ccccc3)c3ccccc32)cc1	-0.2	x	6.9	x	x
COC(=O)C1=C(c2ccc(C(C)=O)cc2)C[C@@H]2CC[C@H]1N2C	-0.1	-1.2	-6.0	-8.6	-8.4
O=c1cc(C(F)(F)F)c2cc3c4c(c2o1)CCCN4CCC3	142.7*	-0.5	-19.7	78.5*	8.6
O=c1[nH]c2ccccc2n1C1CCN(C(c2cc3ccccc3o2)c2nnnn2Cc2ccccc2)CC1 (stereo not drawn)	x	2.2	x	x	58.3*
CCN(CC)CCCOC(=O)C(OC(C)C)(c1ccccc1)c1ccccc1	-0.6	-2.4	-24.8	57.1*	-17.3
O=C(Nc1cc(C(F)(F)F)cc(C(F)(F)F)c1)c1cccn(Cc2ccccc2Cl)c1=O	1.6	x	-5.5	x	x
NCCc1c[nH]c2ccccc12	-0.1	-7.2	-6.3	-13.9	-60.0
COc1ccc(CN2CCN(C(=O)COc3ccccc3)CC2)c(OC)c1	-2.1	x	5.7	x	x
CC(C)Cc1nc2cccnc2n1C1CCNCC1	0.1	x	11.8	x	x
CC(C)Oc1ccc(CCN)cc1Cl	1.1	0.7	-6.2	7.8	-14.1
CC1CN=C(NCc2ccc(F)cc2)S1 (stereo not drawn)	37.3*	-2.4	-6.6	4.5	-4.9
c1cnc2c(c1)ncn2C1CCNCC1	2.0	x	2.3	x	x
SMILES	D2 ag-1	D2 ag-2	D2 PAM-1	D2 antag	D2 PAM-2
Cc1cccc(CN2CCN(c3ccc(Cl)cc3)CC2)c1	-5.8	-5.6	-18.5	34.3*	-6.5
CCCCCCN1CCN(c2ccc(Cl)cc2)CC1	0.1	4.6	-27.1	50.9*	-23.0
CN1C(=O)N(C)C(=O)C2(Cc3ccccc3N3CCCC32)C1=O (stereo not drawn)	1.4	-0.5	-4.6	-10.7	-3.3
CC1(C)Cc2c(sc3c2C(=O)NC(c2cccnc2)N3)CO1 (stereo not drawn)	0.6	-2.7	x	69.5*	-4.2
CCC12CN3CC(CC)(CN(C1)C3c1c(C)[nH]c(=O)[nH]c1=O)C2=O (stereo not drawn)	0.3	x	5.0	x	x
FC(F)(F)c1ccc2c(c1)N(CCCN1CCN(CCCl)CC1)c1ccccc1S2	0.6	-2.1	-25.5	75.4*	-44.2
CCOC(=O)c1c(N)n(Cc2ccco2)c2nc3ccccc3nc12	10.6	-7.6	-13.3	30.0*	-9.9
COc1ccccc1N1CCN(Cc2ccc(Cl)cc2Cl)CC1	-1.5	-0.1	-29.8	34.7*	-34.6
CCC1C2Cn3c(nc4ccccc43)C1N(C)O2 (stereo not drawn)	-0.1	-1.8	33.9*	10.5	0.7
CC(C)NC(C)C(=O)c1ccc2ccccc2c1 (stereo not drawn)	-0.9	-12.3	18.7	46.0*	-19.7
Cc1ccnc(-n2c(-c3ccccc3)nc3ccccc3c2=O)c1	-0.4	-0.4	16.4	33.0*	-10.5
CSc1ccc(CN2CCN(c3ccccc3C)CC2)cc1	0.1	3.3	-31.8	70.8*	-15.3
Cc1cccc(Cn2cccc(C(=O)Nc3nnc(C)s3)c2=O)c1	-1.5	x	2.7	x	x
O=C(CN1CC=C(c2ccccc2)CC1)Nc1c(Cl)cccc1Cl	27.4	-3.8	-22.9	7.2	-28.7
Cc1ccc(-n2c(/C=C\c3ccc(F)c(F)c3)nc3ccccc3c2=O)c(C)c1	x	x	15.4	x	x
COc1ccccc1N1CCN(Cc2ccc(SC)cc2)CC1	-1.1	-3.2	-21.4	78.8*	-81.7
Nc1ccc2ccc3cccc[n+]3c2c1	31.1*	-0.9	2.7	1.4	4.2
COCCCn1c(N)c(C(=O)OC(C)COC)c2nc3ccccc3nc21 (stereo not drawn)	-0.8	-3.6	-2.4	42.5*	-10.5
CCC(=O)N1CC(=O)Nc2ccc(C)cc2C1c1ccc(F)cc1 (stereo not drawn)	-0.6	x	13.5	x	x
O=[N+]([O-])c1ccc(NCc2ccccc2)c2nonc12	135.2*	4.7	-20.6	44.0*	3.5
Fc1ccc(CNCCc2ccc3c(c2)OCO3)cc1	0.1	0.7	-2.2	-14.1	-32.4
COc1ccc(C(CNC(=O)c2ccc3c(c2)CCC3)N(C)C)cc1 (stereo not drawn)	-0.8	-3.6	-27.9	79.5*	-17.0
Cc1ccc(-n2c(/C=C/c3cccs3)nc3ccccc3c2=O)cc1C	x	x	6.9	x	x
CN1C(=O)N(C)C(=O)C2(Sc3ccccc3C2=O)C1=O	0.0	-2.2	-2.4	-8.6	-4.6
COC(=O)c1ccc(NC(=O)c2cccn(Cc3ccccc3C)c2=O)cc1	0.8	x	-6.2	x	x
CCC1(c2ccccc2)C(=O)N(C)C(=O)N(C)C1=O	0.6	1.6	-14.9	34.0*	-5.7
CCCSc1nc2ccccc2c(=O)n1-c1ccccc1OC	-0.7	x	4.4	x	x
O=[N+]([O-])c1ccc(N2CCCCCC2)c2nonc12	84.7*	-3.8	-19.6	10.9	-8.0
